Screening data (PubChem)
The entries come from a sample that favours hits as a whole.
ST2 inh: inhibitors of human ST2 (IL1RL1) binding to IL-33; Q01638; AlphaLISA ST2-Fc/biotin-IL-33 interaction, 1 h; inhibition, % for hits at 17 µM; 78,000 tested, 2.3% active; in the data active means inhibition above about 30%
Target sequence (Q01638 whole entry, looked up): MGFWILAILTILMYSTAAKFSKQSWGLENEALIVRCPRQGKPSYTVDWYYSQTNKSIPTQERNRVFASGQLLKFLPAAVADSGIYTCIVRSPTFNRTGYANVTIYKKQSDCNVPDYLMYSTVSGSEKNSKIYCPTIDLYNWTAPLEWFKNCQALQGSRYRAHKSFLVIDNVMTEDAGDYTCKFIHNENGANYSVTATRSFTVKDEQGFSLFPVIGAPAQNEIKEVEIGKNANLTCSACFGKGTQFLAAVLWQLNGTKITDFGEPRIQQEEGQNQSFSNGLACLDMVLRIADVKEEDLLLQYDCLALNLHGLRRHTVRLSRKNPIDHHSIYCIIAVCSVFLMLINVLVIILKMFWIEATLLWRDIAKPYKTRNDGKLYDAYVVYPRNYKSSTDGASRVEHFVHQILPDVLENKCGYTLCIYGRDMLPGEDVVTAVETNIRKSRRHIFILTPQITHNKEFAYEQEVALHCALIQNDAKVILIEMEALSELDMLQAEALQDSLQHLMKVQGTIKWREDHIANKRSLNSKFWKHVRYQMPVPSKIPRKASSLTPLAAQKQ
Active calls of the source: *; i = inactive.

SMILES | ST2 inh
COc1ccccc1N1C(=N)S/C(=C/c2ccc(Br)c([N+](=O)[O-])c2)C1=O | i
CC(=O)Nc1ccc2cccccc1-2 | 56.0%*
COc1ccc2ccccc2c1-c1nccn1CCN1CCOCC1 | i
COc1ccc2nc(Cl)c(Cl)nc2c1 | i
COc1ccc(CCN2CCCC(CN(C)C(=O)Nc3cc(C)ccc3C)C2)cc1 (stereo not given) | i
CC(C)NC(=O)C1(O)c2cc(Br)ccc2NC(=O)N1c1ccc(Cl)cc1 (stereo not given) | i
COc1ccc(-n2nc3c(c2NC(=O)c2ccc(OC)cc2OC)CSC3)cc1 | i
CCOc1ccc(S(=O)(=O)N=C2C=C(Nc3ccc(O)cc3)C(=O)c3ccccc32)cc1 | 84.0%*
O=C(NC(Nc1ccc([N+](=O)[O-])cc1)C(=O)c1ccccc1)c1ccccc1 (stereo not given) | i
Cc1cccc(C2=N/C(=C\c3c(F)cccc3Cl)C(=O)O2)c1 | i
COc1ccc(Br)cc1/C=C1/SC(=N)N(c2ccc3c(c2)OCO3)C1=O | 40.0%*
CCOC(=O)c1ccc(Nc2nc3nonc3nc2N(CC)CC)cc1 | i
O=C(c1ccc2c(Cl)c3c(nc2c1)CCCC3)N1CCN(c2ccccn2)CC1 | i
COc1ccccc1N1CCN([C@H]2[C@@H]3OC[C@@H](O3)[C@@H](NCc3ccc(-c4ccccc4)cc3)[C@@H]2O)CC1 | i
N#Cc1nc(-c2ccc(F)cc2)oc1N1CCOCC1 | i
COc1c(Cl)cc(Cl)cc1C(=O)Nc1ccccc1N1CCOCC1 | i
CCSCCOC(=O)C1=C(C)NC2=C(C(=O)C(C(=O)OC)C(C)C2)C1c1cccc(OC)c1 (stereo not given) | i
O=c1n(Cc2cccc(F)c2F)nc(C2CCNCC2)n1Cc1ccccc1 | i
O=C(Cc1c(C(=O)O)[nH]c2ccc(Cl)cc12)Nc1cccc(C(F)(F)F)c1 | i
COC(=O)[C@@H]1C[C@@H](NC(=O)c2cccc3cnccc23)CN1C | i
CCN1/C(=C2\C(=O)N(c3ccc(Cl)cc3)N=C2C)C=Cc2ccccc21 | i
COc1ccc(C2C3=C(CCCC3=O)NC3=C2C(=O)c2ccccc23)cc1 (stereo not given) | i
COc1ccc(/C=C2/C(=O)N(c3ccc(Cl)c(Cl)c3)N=C2C)cc1[N+](=O)[O-] | i
COc1ccc(Br)cc1/C=C1\C(=O)N(c2cccc(Cl)c2)N=C1C | i
COc1ccc(OC)c(C2CCN(c3cc(OC)ncn3)C2)c1 (stereo not given) | i
SMILES | ST2 inh
COc1cc(/C=C2/C(=O)N(c3ccc(Cl)c(Cl)c3)N=C2C)cc(OC)c1OC | 55.0%*
N#Cc1c(N)sc2c1CCCC2 | 31.0%*
Cc1cc(O)c(C=Nc2ccccc2O)c(C)c1Cl | i
CCC1CCCCN1CCCNC(=O)c1c[nH]n2c(=O)c(Cc3ccccc3F)c(C)nc12 (stereo not given) | i
COc1cc(/C=C2\C(=O)N(c3ccc(Cl)c(C(=O)O)c3)N=C2C)cc([N+](=O)[O-])c1O | 80.0%*
COc1ccc(C2C(C(=O)Nc3ccccc3OC)=C(C)Nc3nnnn32)cc1 (stereo not given) | i
COc1ccc(NC(=O)C(Cl)(Cl)Cl)c([N+](=O)[O-])c1 | 34.0%*
Cc1nn(C(=O)C2CC2)c(C)c1Sc1ccccc1 | i
O=C(Nc1nccs1)c1ccc2snnc2c1 | i
CCC(Sc1nc(C)cc(C)n1)C(=O)Nc1cc(C)on1 (stereo not given) | i
COc1cc(/C=C2/C(=O)N(c3ccccc3)N=C2C)ccc1OCCOCCOc1ccccc1 | 45.0%*
CCN1CCN(C2CC(=O)N(c3ccc(Br)cc3Br)C2=O)CC1 (stereo not given) | i
CC1=CC[C@@H]2CN(C(=O)c3ccc(-c4ccn[nH]4)cc3)C[C@@H]2C1 | i
CCc1ccc(S(=O)(=O)N=C2C=C(Nc3ccc(O)cc3)C(=O)c3ccccc32)cc1 | 91.0%*
COc1ccc(C=Nc2sc3c(c2C#N)CCCC3)cc1[N+](=O)[O-] | i
COc1ccc(-c2cc(-c3cccc(Br)c3)c(C#N)c(N)n2)cc1 | i
CCc1ccc(N=Cc2cccc([N+](=O)[O-])c2O)cc1 | i
CCOc1ccc(NC(=O)COc2ccc(OC)cc2)cc1 | i
CCN(CC)S(=O)(=O)N1CCC(C(=O)Nc2cccc(CCc3nc4ccccc4n3C)c2)CC1 | i
Cc1cc([N+](=O)[O-])c(NCC(C)O)cc1N (stereo not given) | i
COc1cc2c(cc1OC)C(C(=O)Nc1ccc(C)c(F)c1)C(c1cccs1)N(C)C2=O (stereo not given) | i
COc1cc(/C=C2/NC(=O)NC2=O)cc(OC)c1O | i
CN(CC1CC(=O)N(C2CCCC2)C1)C1CCC2(CCNCC2)CC1 (stereo not given) | i
N#Cc1cc2c(=O)n3ccccc3nc2n(CCc2ccccc2)c1=N | i
Cc1cccc(-n2c(-c3ccc(Cl)cc3)cn3c4c(=O)n(C)c(=O)n(C)c4nc23)c1 | i
SMILES | ST2 inh
CCn1cc(C(=O)N2CCc3c([nH]c4ccccc34)C2C2CCCCC2)cn1 (stereo not given) | i
Cn1cnc2cc(NCc3nc4ccccc4n3Cc3ccccc3)ccc21 | i
C=CCc1cc(OC)c(O)c(-c2cc(CC=C)cc(OC)c2O)c1 | 41.0%*
O=C(NCc1cccnc1)c1ccc2nc3ccccc3c(=O)n2c1 | i
COc1ccc(CCN2CCCC(CN(C)C(=O)c3cccnc3OC)C2)cc1 (stereo not given) | i
O=C(NC[C@H]1O[C@@H](CO)[C@@H](O)[C@H]1N1CCN(c2ccccc2)CC1)c1ccc(C(F)(F)F)cc1 | i
C=CCNC(=O)/C(=C/c1ccc2c(c1)OCO2)NC(=O)c1ccccc1OC | i
COc1ccc(C2=Cc3cc(OC)c(OC)cc3/C(=C/c3ccccc3)O2)cc1 | i
COc1cc(O)c2c(=O)c(O[C@@H]3O[C@H](CO[C@@H]4O[C@@H](C)[C@H](O)[C@@H](O[C@@H]5O[C@@H](C)[C@H](O)[C@@H](O)[C@H]5O)[C@H]4O)[C@H](O)[C@H](O)[C@H]3O)c(-c3ccc(O)c(O)c3)oc2c1 | i
Nc1ccc(-c2ccc3ccccc3n2)cc1 | i
CCOc1ccc(CC(=O)N(c2ccc(C(C)C)cc2)C2C=CS(=O)(=O)C2)cc1 (stereo not given) | i
Cc1ncc(C)c(N2CCC(C3(Cc4ccc(F)cc4)NC(=O)NC3=O)CC2)n1 (stereo not given) | i
COc1ccc(C2C(C#N)=C(N)Oc3n[nH]c(C)c32)cc1OCc1ccccc1 (stereo not given) | i
Cn1c(OCc2cccnc2)nc2c1c(=O)n(Cc1ccc(Cl)cc1)c(=O)n2C | i
CCOCCCNC(=O)C1c2c(n(C)c3ccccc23)SCC(=O)N1c1ccc(Cl)cc1C (stereo not given) | i
O=C1NC(=O)/C(=C\c2cccc([N+](=O)[O-])c2)S1 | i
COc1ccc(-c2cc(N3CCN(S(=O)(=O)c4c(C)noc4C)CC3)ncn2)cc1 | i
COc1ccc(CN2CCN(c3ccccc3OC)CC2)cc1OC | 30.0%*
COc1ccccc1/C=C/C1=NC(=C\c2ccccc2[N+](=O)[O-])/C(=O)O1 | i
COc1ccccc1N1COc2ccc3c(C)cc(=O)oc3c2C1 | i
O=C(NS(=O)(=O)c1ccc(NS(=O)(=O)c2cccs2)cc1)c1ccccc1 | i
Cc1occc1C(=O)Nc1sc2c(c1C(N)=O)CCCC2 | i
Cc1ccc(C)c(NS(C)(=O)=O)c1 | i
CCc1ccccc1NC(=O)c1c(OC)cccc1OC | i
Cc1ccc2c(c1)C1C=CCC1C(c1ccccc1Cl)N2 (stereo not given) | 33.0%*
SMILES | ST2 inh
c1ccc(N2CCN(c3ccccc3)C2c2ccco2)cc1 | i
Cc1nc(CCNC(=O)c2cnn(-c3ccccn3)c2C)sc1C | i
O=C(c1ccc([N+](=O)[O-])cc1)c1ccc(Cl)c(Cl)c1 | 58.0%*
COc1ccc(N2CCCS2(=O)=O)cc1NC(=O)c1ccc(F)c(F)c1 | i
CCC(=O)N1c2ccccc2-c2nnc(SC)nc2OC1c1cccnc1 (stereo not given) | i
COc1ccc(N=c2scc(-c3ccc4c(c3)OCCO4)n2CCO)cc1 | 32.0%*
